Measured values reported in PubChem BioAssay AID651820 (National Center for Advancing Translational Sciences (NCATS), 2012).
Where “and” joins values, the source holds several entries; their conditions need not be identical. Identical values can stand only once. Among all 340,000 compounds or so, about 12,000 (3.5%) were called active. About 18% were inconclusive and are not listed. This is one part of a sample in which actives are shown more often than they occur. Where a structure was tested more than once in an assay, its records may differ in their call. Values without a mark were called inactive. The call rests on the fitted dose curve; in most records, active means well fitted inhibition curve with a large enough effect; inconclusive means small, poorly fitted or top-dose-only effect, or another doubt; inactive means no such curve, though single readings can be large or run the other way.

Assay: qHTS Assay for Inhibitors of Hepatitis C Virus (HCV)
Conditions: Huh7.5.1 HCVcc-Cre infection, luciferase reporter, 44 h; series mostly up to 41.8 µM; activity change, negative = inhibition: at the top concentration
In short: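 Compounds are dispensed onto cells plated 4 h earlier at 1,000 per well, with HCVcc-Cre virus (about 0.5 moi) added next. Following 44 h of culture, luminescent signal is measured for 15 sec after 15 min with substrate at room temperature.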
On the % scale 0 is the no-effect control and ±100 the full control effect; potency means the concentration at half of the fitted maximal effect.

Structure (SMILES) | activity change, negative = inhibition | Potency
Cc1noc(C)c1S(=O)(=O)N(C)C[C@H]1Oc2c(NC(=O)Nc3ccc4c(c3)OCO4)cccc2C(=O)N([C@H](C)CO)C[C@@H]1C | 7.05% | 
CN(CC(=O)O)C(=O)c1ccccc1 | -4.81% | 
Cc1ccc(C)c(NC(=O)C2Cc3ccccc3CN2C(=O)OCc2ccccc2)c1 (stereo not drawn) |  | 10 µM (active)
CCCC(CNC(=O)COC(=O)C1=NNC(=O)CC1)c1ccc(Cl)cc1Cl (stereo not drawn) | 2.1% | 
Cc1nn(Cc2ccccc2)c(C)c1C(=O)NCCN1C(=O)S/C(=C\c2ccc(F)cc2)C1=O | -17.6% | 
Cc1cc(NC(=O)CSc2nnc(-c3ccco3)n2N)no1 | 8.97% | 
O=C(CCN1C(=O)c2ccccc2C1=O)NCCCn1ccnc1 | 21.1% | 
O=C(Nc1ccccc1)Nc1ccc(C(F)(F)F)cn1 | -9.65% | 
COc1ccccc1NC(=O)N1C[C@@H]2C[C@@H](C1)c1cccc(=O)n1C2 |  | 1 µM (active)
CC1(C)Cc2ccccc2-c2[nH]c(=S)[nH]c(=O)c21 | 25.9% | 
CN1CCN(c2ccc(NC(=O)c3ccc4c(c3)OCCO4)cc2Cl)CC1 | -11% | 
COc1ccccc1C(=O)c1ccccc1C(=O)c1ccccc1 | -3.41% | 
CN1C(C(=O)NCC2CC2)CC2Cn3c(nc4ccccc43)C21 (stereo not drawn) | 22.1% | 
O=C(NCCS(=O)(=O)NCc1ccc(Cl)cc1)c1ccccc1 | 6.73% [at 8.37 µM] | 
OCCN1CCN(CCO)C1=S | 3.26% | 
CN(C)[C@@H]1C(=O)C(C(N)=O)=C(O)[C@@]2(O)C(=O)C3=C(O)c4c(O)ccc(Cl)c4[C@@H](O)[C@H]3C[C@@H]12 | 0.778% [at 8.37 µM] | 2.82 µM (active)
Cc1[nH]c2ccccc2c1C(=O)C(C)Sc1nnc(C2CC2)o1 (stereo not drawn) | 8.19% | 
Cc1cc(=O)n2nc(N3CCC(C(=O)Nc4c(F)c(F)c(F)c(F)c4F)CC3)sc2n1 | -8.41% | 
Cc1nc2sc(C(c3ccco3)N3CCOCC3)c(O)n2n1 (stereo not drawn) | 0.269% | 
CCc1cccc(NC(=O)COC(=O)c2cc(=O)c3ccccc3o2)c1 | 0.189% | 
CCOC(=O)c1ccc(NC(=O)Cn2nnc(-c3ccc(C)cc3)n2)cc1 | -24.7% | 
CC(=O)OC1CCC2(C)C(=CCC3C4CC(=O)N(O)C(=O)C4(C)CCC32)C1 (stereo not drawn) | 11.9% | 
CC[C@]12c3[nH]c4ccc(Cl)cc4c3CCN1C(=O)[C@@H](CC(=O)NCCCOC)C[C@@H]2C(=O)N1CCN(C(=O)C2CC2)CC1 | -19.7% | 
O=C(Nc1ccc2c(c1)C(=O)OC2)Nc1cccc2ccccc12 | 1.88% | 
Cc1cccc(NC(=O)c2ccc(COc3ccccc3[N+](=O)[O-])o2)n1 |  | 25.1 µM (active)

Structure (SMILES) | activity change, negative = inhibition | Potency
CCC(=O)Nc1ccc(C(=O)N2CCN(C(=O)c3ccco3)CC2)cc1 | -5.83% | 
O=C(N/N=C/c1ccc2c(c1)OCO2)c1ccc(Cn2cc([N+](=O)[O-])cn2)o1 | 5.24% | 
COC(=O)c1ccc(NCc2cc(O)ccc2O)cc1 |  | 5.01 µM (active)
CCOC(=O)C/C(C)=N\Nc1ccc([N+](=O)[O-])cc1[N+](=O)[O-] | -10.9% | 
COC(=O)[C@@]1(C)[C@H]2C(=O)N(Cc3ccccc3)C(=O)[C@H]2[C@H]2CN=C(SCC3CC3)N21 | -7.38% [at 8.37 µM] | 
COc1ccccc1/C=C/C(=O)OCC(=O)NC1CCCCCC1 | -4.31% | 
Cc1csc(SCC(=O)N(c2ccccc2)C(C)C)n1 | 13.2% | 
Cc1nc(-c2ccc(F)cc2)c(CC(=O)Nc2cc(S(=O)(=O)N3CCCCC3)ccc2C)s1 | -18.8% | 
CN(O)C(=S)c1ccccc1 | -10.2% | 
Cc1nn(C)cc1/C=N/NC(=O)c1sc2ccccc2c1Cl | -3.97% | 
CC1=CC(C)(C)N(C(=O)CSc2nnc(-c3ccccc3)o2)c2ccc(C)cc21 |  | 11.2 µM (active)
Cc1c(C(=O)Nc2cccc(S(=O)(=O)N3CCOCC3)c2)oc2ccccc12 |  | 14.1 µM (active)
Cc1cccc(C)c1NC(=O)COC(=O)c1c(C)nn(-c2ccccc2)c1C | -29.5% | 
Cc1c(CN2CC[C@@H](N3CCN(c4ccccn4)CC3)[C@H](O)C2)[nH]c2ccc(F)cc12 | -28.5% | 
Cc1ccc(S(=O)(=O)Nc2nc(CN3CCOCC3)nc3sc(C)c(C)c23)cc1 | 14.3% | 
Cc1cc(C)n2nc(C(=O)OCC(=O)N(CCC#N)c3ccc(F)cc3)nc2n1 | 24.9% | 
COc1ccc(-c2oc3ncnc(NCCCO)c3c2-c2ccc(OC)cc2)cc1 |  | 12.6 µM (active)
Cc1cc(C(=O)OCC(=O)N2C(C)CCCC2C)c2ccccc2n1 (stereo not drawn) | -14.7% | 
O=C(Nc1ccc2sc3ccccc3c(=O)c2c1)c1ccccc1Cl |  | 3.55 µM (active)
Cc1sc2ncnc(N3CCC(C(=O)Nc4nc5ccc(Cl)cc5s4)CC3)c2c1C | 0.865% | 
CN(CCc1ccccc1)C(=O)c1cccc(NC(=O)Cc2cccc(NC(=O)C3CCCN(C(=O)C4CCC4)C3)c2)c1 (stereo not drawn) |  | 10 µM (active)
Cn1c(-c2ccc(F)cc2)cnc1SCC(=O)NCc1ccco1 | 4.53% | 
CSCCC(NC(=O)c1ccco1)C(=O)NCCc1ccc(F)cc1 (stereo not drawn) | 6% | 
Cn1nc(C(=O)OCC(=O)N(Cc2ccccc2)C(C)(C)C)c2ccccc2c1=O | -24.2% | 
Cc1ccc(OCC(=O)Nc2ccc(N3CCN(C(=O)c4ccco4)CC3)cc2)c(C)c1 |  | 7.08 µM (active)

Structure (SMILES) | activity change, negative = inhibition | Potency
N#C/C(=C(/O)Cc1cccc2ccccc12)c1nc2ccccc2s1 | 13.7% | 
COC(=O)C1=C(C)Nc2ncnn2C1c1cccnc1 (stereo not drawn) | 4.06% | 
O=C(CSc1nc2cc3c(cc2c(=O)n1CCC1=CCCCC1)OCO3)NCc1ccco1 | 5.78% | 
N#C/C(=C/c1ccc(-c2ccccc2[N+](=O)[O-])o1)C(=O)NCCN1CCCCC1 | -12.9% | 
Cc1ccc(C(=O)CN2C(=O)NC3(CCOc4ccccc43)C2=O)s1 (stereo not drawn) | 7.99% | 
COc1cc(OC)c(C(=O)NCc2ccc3c(c2)OCO3)cc1OC | -27.1% | 
Cc1cc(OCc2cc(C(=O)NCc3cc(C(C)C)no3)no2)cc(C)c1Cl | 5.78% | 
CCN(CC(=O)NCc1ccc(F)cc1)S(=O)(=O)c1ccc(Cl)s1 | -12.5% | 
C[C@H]1CN([C@@H](C)CO)C(=O)Cc2cc(NS(C)(=O)=O)ccc2O[C@@H]1CN(C)CC1CC1 | 15.9% | 
COc1ccc(C)cc1NC(=O)CSc1nc(SC)ns1 |  | 11.2 µM (active)
COCCCn1c(SCc2cccc(OC)c2)nc2cc(OC)c(OC)cc2c1=N |  | 7.08 µM (active)
CN(CC(=O)Nc1ccc(OC(F)(F)F)cc1)C(=O)C1CCC1 | -16.3% | 
Cc1cc(Br)ccc1NC(=O)CN(C)C(=O)CN1C(=O)NC2(CCCC2)C1=O | -8.88% | 
COc1ccc(CNC(=O)C[C@H]2C[C@H](C(=O)N3CCOCC3)[C@@]3(C)c4[nH]c5cc(CCC(=O)N(C)C)ccc5c4CCN3C2=O)cc1OC |  | inactive
O=C(COc1ccc(Cl)cc1)N1CCN(S(=O)(=O)c2ccc(Cl)cc2)CC1 | 7.75% | 
O=C(COC(=O)c1c2c(nc3ccccc13)/C(=C\c1cccs1)CCC2)Nc1ccccc1Cl |  | 4.47 µM (active) and 2.51 µM (active)
CC(=O)Nc1cccc(C(=O)Nc2nc(C)cs2)c1 | -2.74% | 
CC(C)c1cc(C(=O)N/N=C/C(Br)=C/c2ccccc2)n[nH]1 |  | 22.4 µM (active)
O=C(OCC(=O)N1CCCCC1)c1ccc(OC(F)(F)F)cc1 | -0.311% | 
O=C(NCCCN1CCOCC1)c1ccc2c(c1)N(Cc1cccc(F)c1)C(=O)c1ccccc1S2 | -10.1% | 
Oc1c(C=Nc2cccc3nsnc23)ccc2ccccc12 | -29.7% | 
Cc1cccc(Cn2c(N3CCN(c4ccccc4)CC3)nc3c2c(=O)n(C)c(=O)n3C)c1 |  | 14.1 µM (active)
CC(=O)c1cc(CN2CCC(C(=O)Nc3cccc(-c4cscn4)c3)CC2)cs1 |  | 10 µM (active)
Cc1ccsc1C(=O)NNC(=O)COc1ccc(Br)cc1 | 19.3% | 
COc1ccc(C2(C)ON(c3ccccc3C(F)(F)F)C2=O)cc1 (stereo not drawn) | 32.4% | 

Structure (SMILES) | activity change, negative = inhibition | Potency
COc1ccc(-n2nc(C(=O)NCC(=O)N3CCC(C(N)=O)CC3)c3ccccc3c2=O)cc1OC | 12.3% | 
O=C1NCCn2nc3ccccc3c21 | -0.139% | 
CC(C)(C)n1ncc2c(=O)n(Cc3ccc(Cl)cc3)cnc21 |  | 11.2 µM (active)
COC(=O)c1ccc(CNC(=O)c2ccc(S(=O)(=O)N3CCCCCC3)cc2)cc1 | 4.24% | 
CC(OC(=O)CNC(=O)c1cccc(F)c1)C(=O)NC1CCCCC1C (stereo not drawn) | -18.8% | 
CC(=O)Oc1ccc(-c2nc3c(C)cccc3c(=O)o2)cc1 | -18.5% | 
O=C(Cn1cnc2c(OCc3ccccc3)ncnc21)NCc1nc2ccccc2[nH]1 | -17.2% | 
CCn1c(Cc2ccccc2)nnc1SCc1nc2ccccc2c(=O)[nH]1 | 1.37% | 
CCCCN1C(N)=NC[C@@H]1CC1CCCCC1 | 17% | 
O=C(Nc1ccccc1)Nc1nc2ccccc2s1 | -12.9% | 
CCOc1ccc(CNC(=O)C2CCCN(c3nnc(C)c4c(C)n(-c5ccccc5)nc34)C2)cc1 (stereo not drawn) | -15.1% | 
CC(C)Cn1c(SCC(=O)Nc2ccc(Cl)cc2F)nc(O)cc1=O | 30.9% | 
O=C1c2ccccc2C(=O)N1CCCCCCN1C(=O)c2ccccc2C1=O | 7.88% | 
CCc1nn(CCCN2CCN(c3cccc(Cl)c3)CC2)c(=O)n1CCOc1ccccc1 |  | 10 µM (active)
Oc1ccc(Br)cc1/C=N/Nc1ccccn1 |  | 3.55 µM (active)
CCOc1cccc2cc(C(=O)OCC(=O)Nc3c(C)cccc3CC)c(=O)oc12 | 7.95% | 
COC(=O)[C@]1(C)N[C@H](c2ccc(-c3ccc(Cl)c(Cl)c3)cc2)[C@@H]2C(=O)N(C)C(=O)[C@@H]21 | -8.54% | 
C=CCOc1cccc(C2C(C(=O)c3ccc(C)o3)=C(O)C(=O)N2CCCn2ccnc2)c1 (stereo not drawn) | 12.5% | 
O=C(CNS(=O)(=O)c1ccc2c(c1)OCCCO2)N1CCN(c2ccc(F)cc2)CC1 | -5.91% | 
OC(COc1ccccc1)CN1CCN(c2cccc(Cl)c2)CC1 (stereo not drawn) | 13.3% | 
NC(=O)Cc1nc2scc(-c3ccc(Cl)cc3)c2c(=O)[nH]1 | 4.99% | 
O=C(COC(=O)c1ccco1)Nc1ccc(Cl)cn1 | 7.08% | 
